Most compounds without a hit are left out; they make up all but 4.1% or so of the library.
hgDAF-12 ag – agonists of H. glycines DAF-12 nuclear receptor | HEK293 GAL4-hgDAF12 UAS-luciferase reporter, agonist luminescence; normalized to butyrate control | 370,000 compounds, 1.8% hits | activation, % at 6.8 µM;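 active = activation above a cutoff set at the mean of all screened compounds plus 3 SD, cut at about 10% in these data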
DAX1 inh-1 – inhibits human nuclear receptor DAX1 | 340,000 compounds, 0.99% hits | P51843 | AID 504766 | inhibition, % at 6.75 µM | HEK293 Gal4-DAX1 luciferase reporter, luminescence;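 active = inhibition above the mean over all tested compounds plus 3 SD, cut at about 4.2% in these data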;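 also: inhibition shows as a rise in luminescence from relieved DAX1 repression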
Target sequence (P51843 207-470 limits assumed): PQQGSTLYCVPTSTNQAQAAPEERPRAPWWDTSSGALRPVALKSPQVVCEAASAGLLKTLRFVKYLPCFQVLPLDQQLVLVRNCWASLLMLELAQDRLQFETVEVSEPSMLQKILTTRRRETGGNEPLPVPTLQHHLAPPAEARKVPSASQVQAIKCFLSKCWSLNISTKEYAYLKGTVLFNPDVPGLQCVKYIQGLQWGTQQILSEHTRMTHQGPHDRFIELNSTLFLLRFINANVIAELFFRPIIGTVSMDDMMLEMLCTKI
DAX1 inh-2 – inhibitors of DAX1 repression of SF-1 activated StAR promoter. 370,000 compounds, 1.1% hits. inhibition, % at 6.8 µM. HEK293T StAR-luciferase reporter, SF-1/DAX-1 repression relief;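 active = inhibition above the mean over all tested compounds plus 3 SD, cut at about 3.6% in these data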;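 also: higher inhibition means more luminescence from relief of DAX-1 repression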
ssDAF-12 act – activates DAF-12 receptor from parasite S. stercoralis; AID 652126; HEK293 ssDAF-12/GRIP1 lit1-tk-luc reporter, luminescence; % of 3 µM dafachronic acid response; 370,000 compounds, 1% hits; activation, % at 6.8 µM;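 active = activation above the mean over all tested compounds plus 3 SD, cut at about 0.9% in these data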
hcDAF-12 act – activates DAF-12 receptor from parasite H. contortus | HEK293 hcDAF-12 lit1-tk-luc reporter, luminescence; 0% DMSO, 100% Δ7-dafachronic acid | activation, % at 6.8 µM | AID 652067 | 370,000 compounds, 1.4% hits;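 active = activation above the mean of all tested compounds plus 3 SD, cut at about 5.5% in these data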
LXRb hcDAF ctr – LXR-beta agonism as hcDAF-12 counter-screen; HEK293 Gal4-LXR tk-luc reporter, luminescence, 24 h; normalized: DMSO 0%, positive control 100%; activation, % at 6.8 µM; 3,400 tested, under 10 active; shares compounds with hcDAF-12 act;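 active = mean percent activation of the reporter above a cutoff set as the average over tested compounds plus their standard deviation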
Target sequence (P55055 whole entry, looked up, the tested form may be a part): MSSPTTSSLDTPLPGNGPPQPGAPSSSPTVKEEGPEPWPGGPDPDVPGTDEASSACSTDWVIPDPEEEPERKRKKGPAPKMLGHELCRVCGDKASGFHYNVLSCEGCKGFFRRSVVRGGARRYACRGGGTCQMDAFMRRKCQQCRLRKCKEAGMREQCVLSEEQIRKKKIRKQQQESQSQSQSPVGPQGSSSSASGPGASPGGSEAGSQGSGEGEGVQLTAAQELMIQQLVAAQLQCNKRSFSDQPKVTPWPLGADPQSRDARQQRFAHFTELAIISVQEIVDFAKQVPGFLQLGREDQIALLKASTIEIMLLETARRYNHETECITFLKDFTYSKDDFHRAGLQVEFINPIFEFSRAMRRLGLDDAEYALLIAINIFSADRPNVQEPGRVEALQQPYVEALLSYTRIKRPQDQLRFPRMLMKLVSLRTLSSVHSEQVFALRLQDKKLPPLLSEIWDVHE
hcDAF12 conf – confirmation of H. contortus DAF-12 agonists. shares compounds with hcDAF-12 act. 3,400 compounds, 61% hits. activation, % at 6.8 µM. HEK293 hcDAF-12 lit1-tk-luc reporter, luminescence; % of Δ7-dafachronic acid response;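 active = mean activation across triplicate tests above the threshold derived from the earlier primary screen, cut at about 5.5% in these data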
Each line names hits and unclear results; the compound was inactive in the other large screens (follow-up assays come after a bar, where shown).

O=C(Nc1cccnc1)c1cc(-c2cc(Cl)ccc2O)n[nH]1	none
CCc1sc(C(=O)Nc2ncccc2C)cc1C	none
Cc1ccccc1Cn1nnc(C(=O)Nc2cccc(C)c2C)c1N	none
Cc1nnc(CN(C)C(=O)c2cc(COc3ccc(C)c(C)c3)on2)o1	none
O=C(NC(=S)Nc1ncc(Br)cc1Br)c1ccccc1	hcDAF-12 act 8.0 | LXRb hcDAF ctr inactive | hcDAF12 conf 8.7
Cc1cc(C)n2nc(C(=O)N(C)c3c(N)n(Cc4ccccc4)c(=O)[nH]c3=O)nc2n1	none
Cc1ccc([N+](=O)[O-])cc1N/C=C/C(=O)c1ccco1	hcDAF-12 act 8.1 | LXRb hcDAF ctr inactive | hcDAF12 conf 6.1
CCc1ccc2c(c1)C(=O)c1ccccc1C2=O	hgDAF-12 ag 11, ssDAF-12 act 2.5, hcDAF-12 act 8.0 | LXRb hcDAF ctr inactive | hcDAF12 conf 9.8
Cc1ccc(N/N=C/c2ccc3c(c2)OCCO3)cc1Cl	hcDAF-12 act 7.8 | LXRb hcDAF ctr inactive | hcDAF12 conf 8.3
CC(c1ccccc1)n1cc(C(=O)N2CCCC2)nn1 (stereo not given)	none (no result: DAX1 inh-1)
CCOc1ccc(N(CC(=O)Nc2c(C)n(C)n(-c3ccccc3)c2=O)S(=O)(=O)c2cccs2)cc1	none (no result: DAX1 inh-1)
CC(=O)c1c(C)nc(-c2ccc(Cl)cc2)nc1N=CN(C)C	ssDAF-12 act 1.0, hcDAF-12 act 8.6 | LXRb hcDAF ctr inactive | hcDAF12 conf 8.6
Cc1ccc(Nc2nc(N)c3ccccc3n2)cc1Cl	hgDAF-12 ag 12, ssDAF-12 act 3.6, hcDAF-12 act 12 | LXRb hcDAF ctr inactive | hcDAF12 conf 15
CC(C)CCNC(=O)[C@H]1COC(O)([C@H](Cc2ccccc2)NC(=O)[C@@H](NC(=O)OCc2ccccc2)C(C)C)CN1C (stereo not given in full)	none (no result: DAX1 inh-1, DAX1 inh-2)
Cc1ccc(/C=C/C(=O)C2C(=O)c3ccccc3C2=O)cc1	hcDAF-12 act 8.7 | LXRb hcDAF ctr inactive | hcDAF12 conf 12
COc1ccc(C(CNC(=O)c2cccc(NS(=O)(=O)c3ccccc3)c2)N(C)C)cc1 (stereo not given)	none
C=CCn1c(O)c(N=Nc2ccccc2[N+](=O)[O-])c2ccccc21	ssDAF-12 act 1.1, hcDAF-12 act 6.7 | LXRb hcDAF ctr inactive | hcDAF12 conf 8.4
NC(=O)C[n+]1cccc2ccccc21	none
Oc1[nH]c2ccccc2c1N=Nc1ccccn1	none
CCn1c(C)cc(C(=O)CN2C(=O)c3ccccc3S2(=O)=O)c1C	none
CNc1ccccc(-c2ccc3ccccc3n2)c1=O	hcDAF-12 act 7.0 | LXRb hcDAF ctr inactive | hcDAF12 conf 7.2
COc1ccc(/C(C)=N/Nc2nncc3ccccc23)cc1	none
O=C(Nn1cnnc1)c1cc(-c2ccccn2)nc2ccccc12	ssDAF-12 act 1.3, hcDAF-12 act 11 | LXRb hcDAF ctr inactive | hcDAF12 conf inactive
OCCCNc1ncnc2c1cnn2-c1ccc(Cl)cc1	hcDAF-12 act 7.4 | LXRb hcDAF ctr inactive | hcDAF12 conf inactive
Cc1ccc(C(=O)/C=C/Nc2ccccc2C(N)=O)o1	hgDAF-12 ag 12, hcDAF-12 act 9.3 | LXRb hcDAF ctr inactive | hcDAF12 conf inactive
Cc1ccc(N=C2C(=O)Nc3ccccc32)cc1C	none
c1ccc(-c2c[nH]c3ccc(OCCN4CCOCC4)c(-c4ccccc4)c23)cc1	none (no result: DAX1 inh-1)
COC(=O)C1=C(C)N(C)C(=NCc2ccc3c(c2)OCO3)NC1c1ccc(F)cc1 (stereo not given)	none (no result: DAX1 inh-1)
O=S(=O)(c1cccc2cccnc12)N1CCC(c2cn3ccccc3n2)CC1	none (no result: DAX1 inh-1)
O=C(CSc1nc2cc(Cl)ccc2s1)c1ccco1	hcDAF-12 act 9.7 | LXRb hcDAF ctr inactive | hcDAF12 conf inactive
CC(C)N1CCc2c(sc(NC(=O)c3nc4ccccc4s3)c2C(N)=O)C1	none
CC(=O)c1ccc(OCc2cc(C(=O)N(C)C3CCOC3)no2)cc1 (stereo not given)	hgDAF-12 ag 10.9, DAX1 inh-2 4.0, hcDAF-12 act 7.1 | LXRb hcDAF ctr inactive | hcDAF12 conf 6.8
Cc1ccc(C(=O)Oc2oc(-c3ccccc3)nc2C=Nc2ccc(N(C)C)cc2)cc1	hgDAF-12 ag 12.4, ssDAF-12 act 1.8, hcDAF-12 act 8.1 | LXRb hcDAF ctr inactive | hcDAF12 conf inactive
CCCn1c(CNc2ccc(Br)cc2)nc2ccccc21	none
O=C(Nc1nccs1)C(=O)c1c[nH]c2ccccc12	ssDAF-12 act 1.8, hcDAF-12 act 6.5 | LXRb hcDAF ctr inactive | hcDAF12 conf 8.0
COc1ccc(NC(=O)CCCC(=O)c2ccccc2)cc1OC	none
CN1CCN(C(=O)CNC(=O)c2cccs2)CC1	hcDAF-12 act 7.8 | LXRb hcDAF ctr inactive | hcDAF12 conf inactive
O=C(O)c1ccccc1Nc1cccc(OCc2ccc3ccccc3n2)c1	hcDAF-12 act 6.6 | LXRb hcDAF ctr inactive | hcDAF12 conf inactive
CC(=O)Oc1ccc(C(=O)[C@H]2[C@H]3C(=O)N(c4ccccc4)C(=O)[C@H]3[C@@H]3C=CC=NN32)cc1	hcDAF-12 act 8.1 | LXRb hcDAF ctr inactive | hcDAF12 conf inactive
COC(=O)C1=C(C)N(Cc2ccccc2C(F)(F)F)C(=NCc2ccccc2)NC1c1ccc(Cl)cc1 (stereo not given)	none (no result: DAX1 inh-1)
O=C(O)c1[nH]c2ccccc2c1C(c1cc(Br)ccc1O)c1c(C(=O)O)[nH]c2ccccc12	hcDAF-12 act 7.1 | LXRb hcDAF ctr inactive | hcDAF12 conf inactive
CC(C)CNc1cccc2c1S(=O)(=O)N[C@@H](C)CO2	none (no result: DAX1 inh-1)
Cc1ccccc1NC(=O)c1ccc2nccnc2c1	none
CC/C(=N/NC(=O)c1ccc2c(c1)OCO2)c1ccccc1O	DAX1 inh-1 4.9, ssDAF-12 act 1.1, hcDAF-12 act 14 | LXRb hcDAF ctr inactive | hcDAF12 conf inactive
COc1cc(C(=O)N2CCC(N3CCN(C)CC3)CC2)ccc1Nc1ncc2c(n1)N(C)c1ccccc1C(=O)N2C	DAX1 inh-2 3.7, hcDAF-12 act 6.8 (no result: DAX1 inh-1) | LXRb hcDAF ctr inactive | hcDAF12 conf 6.4
COc1ccc(NC(=O)CSc2nnc(-c3n[nH]c4c3CCC4)n2N)cc1OC	none (no result: DAX1 inh-1)
NC(=O)c1ccccc1N/C=C/C(=O)c1cccs1	hcDAF-12 act 8.3 | LXRb hcDAF ctr inactive | hcDAF12 conf 5.6
CC(C)c1[nH]nc2c1C(C(C)C)C(C#N)=C(N)O2 (stereo not given)	ssDAF-12 act 1.3, hcDAF-12 act 6.9 | LXRb hcDAF ctr inactive | hcDAF12 conf 7.8
CC(C)C[C@H](NC1(C(=O)NC2CCCCC2)CCN(C)CC1)C(=O)NCC(c1ccccc1)c1ccccc1	none (no result: DAX1 inh-1, DAX1 inh-2)
Oc1[nH]c2ccccc2c1N=Nc1cccc(Cl)c1	ssDAF-12 act 1.2, hcDAF-12 act 8.9 | LXRb hcDAF ctr inactive | hcDAF12 conf 13
Cc1c[nH]c2ccccc12	none (no result: hgDAF-12 ag, DAX1 inh-2, ssDAF-12 act, hcDAF-12 act)
CNc1nc(-c2ccccc2)[n+](-c2ccc(C)cc2)s1	ssDAF-12 act 1.1, hcDAF-12 act 11.3 | LXRb hcDAF ctr inactive | hcDAF12 conf inactive

Bioassay records deposited in PubChem BioAssay by The Scripps Research Institute Molecular Screening Center.
